Assay results: PubChem BioAssay (NCATS)
Inconclusive results are not listed. Calls of active or inactive are those of the source. Unless noted, calls come from the whole dose curve; as a rule, active = well fitted curve in the direction sought with a large enough effect; inconclusive = small, poorly fitted or top-dose-only effect, or another doubt; inactive = no such curve, though single readings can be large; an effect the other way counts as inactive or inconclusive.

What was measured:
[1] = NS1 protein of Zika virus - qHTS assay to identify small molecule inhibitors in human HEK 293 cells (AID 1347053); note: series mostly up to about 46 µM; nearly all actives have a fitted effect of over 55% in size
In short: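 HEK 293 cells, seeded 20 h at 37 C, were pretreated with compound 1 h, then infected with ZIKV MR766 (MOI = 0.5) for 24 h. NS1 was read by TR-FRET with two anti-NS1 antibodies, normalized to uninfected and infected wells.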

[2] = qHTS for Inhibitors of the Functional Ribonucleoprotein Complex (vRNP) of Lassa (LASV) Arenavirus: LASV Primary Screen - GLuc reporter signal (AID 1347082; calls by dose curve; tested in HEK293 reporter line; note: series mostly up to about 57 µM; nearly all actives have a fitted effect of over 60% in size)
[3] = qHTS for Inhibitors of the Functional Ribonucleoprotein Complex (vRNP) of Lassa (LASV) Arenavirus: Viability assay - alamar blue signal for LASV Primary Screen (AID 1347083; calls by dose curve; tested in HEK293 reporter line; note: series mostly up to about 57 µM; nearly all actives have a fitted effect of over 80% in size)
[4] = qHTS for Inhibitors of the Functional Ribonucleoprotein Complex (vRNP) of Lymphocytic Choriomeningitis Arenaviruses (LCMV): Viability assay - alamar blue signal for LCMV Primary Screen (AID 1347085; calls by dose curve; tested in HEK293 reporter line; note: series mostly up to about 57 µM; nearly all actives have a fitted effect of over 80% in size)
[5] = target: Nucleoprotein (Lymphocytic choriomeningitis virus (strain Armstrong)) (UniProt P09992); test: qHTS for Inhibitors of the Functional Ribonucleoprotein Complex (vRNP) of Lymphocytic Choriomeningitis Arenaviruses (LCMV): LCMV Primary Screen - GLuc reporter signal (AID 1347086; calls by dose curve; note: series mostly up to about 57 µM; nearly all actives have a fitted effect of over 70% in size)
[6] = qHTS of pediatric cancer cell lines to identify multiple opportunities for drug repurposing: Primary screen for TC32 cells (AID 1347089); note: nearly all actives have a fitted effect of over 60% in size
In short: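 In the primary qHTS, MIPE compounds were tested at 11 concentrations (0.78 nM to 46 µM) and NPC compounds at 8 (0.59 nM to 46 µM) on TC32 cells for 48 h. CellTiter-Glo luminescence gave viability.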

[7] = qHTS of pediatric cancer cell lines to identify multiple opportunities for drug repurposing: Primary screen for DAOY cells (AID 1347090); note: series mostly up to about 46 µM; nearly all actives have a fitted effect of over 55% in size
In short: (§1)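 Eight- or eleven-point concentration series, 48 h treatment at 37 degrees C in growth media; readout CellTiter-Glo luminescence. Potency and efficacy were taken from the concentration-response curves.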

[8] = qHTS of pediatric cancer cell lines to identify multiple opportunities for drug repurposing: Primary screen for SJ-GBM2 cells (AID 1347091)
In short: as §1

[9] = qHTS of pediatric cancer cell lines to identify multiple opportunities for drug repurposing: Primary screen for A673 cells (AID 1347092); note: nearly all actives have a fitted effect of over 45% in size
In short: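 48 h compound exposure, A673, 500-1,000 cells/well, 37 degrees C/5% CO2. MIPE: 11-point, 0.78 nM-46 µM; NPC: 8-point, 0.59 nM-46 µM (final). Readout CellTiter-Glo luminescence after 15 min RT.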

[10] = qHTS of pediatric cancer cell lines to identify multiple opportunities for drug repurposing: Primary screen for SK-N-MC cells (AID 1347093); note: series mostly up to about 46 µM
In short: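 Metabolically active cells were quantified by ATP-dependent luminescence (CellTiter-Glo, 15 min at room temperature) following 48 h treatment. Cells had been plated at 500-1,000 per well and settled for 5 h beforehand.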

[11] = qHTS of pediatric cancer cell lines to identify multiple opportunities for drug repurposing: Primary screen for BT-37 cells (AID 1347094); note: series mostly up to about 57 µM
In short: (§2)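 Readout: CellTiter-Glo luminescence, 48 h treatment. Controls DMSO (neutral) and bortezomib 2.3 µM final (positive). Potency and efficacy taken from primary-screen concentration-response curves.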

[12] = qHTS of pediatric cancer cell lines to identify multiple opportunities for drug repurposing: Primary screen for NB-EBc1 cells (AID 1347095)
In short: as §2

[13] = qHTS of pediatric cancer cell lines to identify multiple opportunities for drug repurposing: Primary screen for U-2 OS cells (AID 1347096); note: nearly all actives have a fitted effect of over 50% in size
In short: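 Cells (500-1,000/well) in growth media were settled 5 h at 37 degrees C, then given compounds for 48 h. Viability was read as CellTiter-Glo luminescence. Primary runs used MIPE at 11 points (0.78 nM-46 µM) and NPC at 8 points (0.59 nM-46 µM); follow-ups used 11 points.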

[14] = Natriuretic polypeptide receptor (hNpr1) antagonism - Pilot counterscreen GloSensor control cell line (AID 1347045; calls by dose curve; note: series mostly up to about 38 µM)
In short: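 Luminescence was read before and 20 min after adding 50 uM SNP, which stimulates soluble guanylyl cyclase. The HEK293 cells expressing the GloSensor cGMP sensor had been preloaded with 2% reagent for 2 h and treated with compound.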

[15] = target: Atrial natriuretic peptide receptor 1 (Homo sapiens) (UniProt P16066); test: Natriuretic polypeptide receptor (hNpr1) antagonism - Pilot screen (AID 1347049; calls by dose curve;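 note: agonist-evoked cGMP luminescence read 20 min after hNppA addition; series mostly up to about 58 µM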)
In short: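 HEK293 cells co-expressing hNpr1 and the GloSensor pGS-40F cGMP luciferase sensor were preloaded with 2% GloSensor reagent for 2 h. Compounds were added for 30 min at room temperature, then cells were stimulated with 0.1 nM hNppA for 20 min before luminescence readout.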

[16] = target: Atrial natriuretic peptide receptor 2 (Homo sapiens) (UniProt P20594); test: Natriuretic polypeptide receptor (hNpr2) antagonism - Pilot subtype selectivity assay (AID 1347050; calls by dose curve)
In short: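 cGMP-sensor HEK293/hNpr2 cells; 2% GloSensor reagent 2 h RT; compounds 30 min; baseline luminescence read; 1 nM hNppC agonist 20 min RT; final luminescence read by CCD camera. Antagonism = reduced post-agonist signal.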

[17] = target: T1, Tyrosine-protein phosphatase non-receptor type substrate 1 (Homo sapiens) + Leukocyte surface antigen CD47 (Homo sapiens) (UniProt P78324+Q08722); test: CD47-SIRPalpha protein protein interaction - LANCE assay qHTS validation (AID 1347057; active = well fitted curve in the direction sought with a large enough effect in the signal ratio, with a control signal flat, not every such curve was filed as active; the % refers to the signal ratio; note: series mostly up to about 38 µM)
In short: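 First, His-tagged CD47 and Eu-labelled anti-His antibody met the compound for 30 min; next, site-specifically biotinylated SIRPalpha was added for 30 min; finally streptavidin-APC was added before reading the TR-FRET ratio.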

[18] = target: T1, Tyrosine-protein phosphatase non-receptor type substrate 1 (Homo sapiens) + Leukocyte surface antigen CD47 (Homo sapiens); test: CD47-SIRPalpha protein protein interaction - HTRF assay qHTS validation (AID 1347058; active = well fitted curve in the direction sought with a large enough effect in the signal ratio, not every such curve was filed as active; the % refers to the signal ratio; note: series mostly up to about 38 µM)
In short: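 TR-FRET read (Ch1/Ch2 ratio) of soluble extracellular CD47 and Avi-biotinylated SIRPalpha domains in PBS pH 7.4 with 0.05% IGEPAL; 7-point compound titration. Sequential 30 min room-temperature steps; non-biotinylated SIRPalpha as control inhibitor.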

[19] = target: T1, Tyrosine-protein phosphatase non-receptor type substrate 1 (Homo sapiens) + Leukocyte surface antigen CD47 (Homo sapiens); test: CD47-SIRPalpha protein protein interaction - Alpha assay qHTS validation (AID 1347059);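 note: bead proximity luminescence from CD47 binding SIRPalpha after compound preincubation with SIRPalpha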
In short: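 Soluble extracellular domains: Avi-tag biotinylated SIRPalpha (25 nM) preincubated 30 min RT with compound, then 6His-CD47 (12.5 nM) 30 min; Ni-NTA acceptor and streptavidin donor beads (10 ug/mL) 30 min, AlphaScreen read. PBS pH 7.4, 0.05% IGEPAL.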

[20] = target: Parathyroid hormone/parathyroid hormone-related peptide receptor (Homo sapiens) (UniProt Q03431); test: qHTS for PTHR1 Agonists: Optimization Screen against the NCGC LOPAC library (AID 1347079);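 note: GloSensor cAMP luminescence in HEK-293 GP2 cells expressing human PTHR1 with IBMX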
In short: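 Agonist readout: GloSensor cAMP luminescence, read after 15 min at room temperature. HEK-293-derived GP2 line carries PTHR1; compounds tested as a titration for 1 hr at 37C in presence of IBMX. M-PTH (1-15) served as control.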

Measured: Potency

Parathyroid hormone/parathyroid hormone-related peptide receptor (Homo sapiens), sequence (Q03431 whole entry, looked up): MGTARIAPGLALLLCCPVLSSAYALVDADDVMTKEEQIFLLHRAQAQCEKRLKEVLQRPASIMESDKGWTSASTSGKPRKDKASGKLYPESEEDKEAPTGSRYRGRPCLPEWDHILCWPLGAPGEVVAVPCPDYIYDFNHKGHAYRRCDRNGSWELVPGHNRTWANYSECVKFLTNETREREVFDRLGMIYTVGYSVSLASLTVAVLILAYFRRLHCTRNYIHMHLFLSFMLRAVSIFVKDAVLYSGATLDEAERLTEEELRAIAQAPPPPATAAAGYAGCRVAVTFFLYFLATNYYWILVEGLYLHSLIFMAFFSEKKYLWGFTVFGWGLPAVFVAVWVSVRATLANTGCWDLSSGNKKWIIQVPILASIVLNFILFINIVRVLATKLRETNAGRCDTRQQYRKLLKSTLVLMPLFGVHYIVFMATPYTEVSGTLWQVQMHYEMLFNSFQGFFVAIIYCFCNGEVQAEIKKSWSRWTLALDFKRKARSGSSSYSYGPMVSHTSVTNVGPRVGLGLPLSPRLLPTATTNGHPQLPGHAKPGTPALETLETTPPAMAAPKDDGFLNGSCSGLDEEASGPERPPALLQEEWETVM
Nucleoprotein (Lymphocytic choriomeningitis virus (strain Armstrong)), sequence (P09992 whole entry, looked up): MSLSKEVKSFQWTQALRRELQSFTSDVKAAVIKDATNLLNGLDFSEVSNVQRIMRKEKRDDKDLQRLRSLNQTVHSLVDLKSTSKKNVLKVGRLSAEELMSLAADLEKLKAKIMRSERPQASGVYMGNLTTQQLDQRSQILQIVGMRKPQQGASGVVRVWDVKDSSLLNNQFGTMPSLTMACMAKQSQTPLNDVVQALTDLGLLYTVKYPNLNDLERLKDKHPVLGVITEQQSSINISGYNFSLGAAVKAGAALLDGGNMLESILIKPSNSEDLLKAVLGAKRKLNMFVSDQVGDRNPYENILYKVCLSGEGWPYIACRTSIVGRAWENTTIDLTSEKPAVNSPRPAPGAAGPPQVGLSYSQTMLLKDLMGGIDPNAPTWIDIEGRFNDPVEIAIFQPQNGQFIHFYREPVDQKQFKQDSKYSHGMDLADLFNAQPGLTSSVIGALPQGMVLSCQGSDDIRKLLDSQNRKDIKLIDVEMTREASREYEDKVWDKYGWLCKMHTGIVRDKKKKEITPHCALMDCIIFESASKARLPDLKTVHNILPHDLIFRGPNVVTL
T1 sequence (P78324 whole entry, looked up): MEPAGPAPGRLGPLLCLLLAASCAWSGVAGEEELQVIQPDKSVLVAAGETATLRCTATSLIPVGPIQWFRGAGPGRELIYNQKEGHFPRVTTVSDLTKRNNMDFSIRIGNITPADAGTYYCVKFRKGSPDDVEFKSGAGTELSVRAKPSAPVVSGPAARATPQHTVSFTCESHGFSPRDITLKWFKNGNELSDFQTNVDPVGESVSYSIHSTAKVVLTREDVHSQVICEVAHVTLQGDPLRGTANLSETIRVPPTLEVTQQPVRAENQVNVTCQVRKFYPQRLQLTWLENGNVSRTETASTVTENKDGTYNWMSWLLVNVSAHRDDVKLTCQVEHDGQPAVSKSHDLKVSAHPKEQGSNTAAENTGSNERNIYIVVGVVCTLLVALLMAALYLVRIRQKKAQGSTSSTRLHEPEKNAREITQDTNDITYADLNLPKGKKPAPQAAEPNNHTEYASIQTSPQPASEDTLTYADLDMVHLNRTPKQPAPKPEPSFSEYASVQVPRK
T1 sequence (Q08722 whole entry, looked up): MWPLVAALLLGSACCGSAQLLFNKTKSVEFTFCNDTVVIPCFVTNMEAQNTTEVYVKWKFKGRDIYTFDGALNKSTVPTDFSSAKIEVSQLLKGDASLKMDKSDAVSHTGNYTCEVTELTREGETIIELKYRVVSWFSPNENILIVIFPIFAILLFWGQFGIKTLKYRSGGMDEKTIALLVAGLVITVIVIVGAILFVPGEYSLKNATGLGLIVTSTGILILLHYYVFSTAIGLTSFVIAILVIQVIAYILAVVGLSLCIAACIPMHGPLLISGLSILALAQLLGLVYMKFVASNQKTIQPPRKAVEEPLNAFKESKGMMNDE
Atrial natriuretic peptide receptor 1 (Homo sapiens), sequence (P16066 whole entry, looked up): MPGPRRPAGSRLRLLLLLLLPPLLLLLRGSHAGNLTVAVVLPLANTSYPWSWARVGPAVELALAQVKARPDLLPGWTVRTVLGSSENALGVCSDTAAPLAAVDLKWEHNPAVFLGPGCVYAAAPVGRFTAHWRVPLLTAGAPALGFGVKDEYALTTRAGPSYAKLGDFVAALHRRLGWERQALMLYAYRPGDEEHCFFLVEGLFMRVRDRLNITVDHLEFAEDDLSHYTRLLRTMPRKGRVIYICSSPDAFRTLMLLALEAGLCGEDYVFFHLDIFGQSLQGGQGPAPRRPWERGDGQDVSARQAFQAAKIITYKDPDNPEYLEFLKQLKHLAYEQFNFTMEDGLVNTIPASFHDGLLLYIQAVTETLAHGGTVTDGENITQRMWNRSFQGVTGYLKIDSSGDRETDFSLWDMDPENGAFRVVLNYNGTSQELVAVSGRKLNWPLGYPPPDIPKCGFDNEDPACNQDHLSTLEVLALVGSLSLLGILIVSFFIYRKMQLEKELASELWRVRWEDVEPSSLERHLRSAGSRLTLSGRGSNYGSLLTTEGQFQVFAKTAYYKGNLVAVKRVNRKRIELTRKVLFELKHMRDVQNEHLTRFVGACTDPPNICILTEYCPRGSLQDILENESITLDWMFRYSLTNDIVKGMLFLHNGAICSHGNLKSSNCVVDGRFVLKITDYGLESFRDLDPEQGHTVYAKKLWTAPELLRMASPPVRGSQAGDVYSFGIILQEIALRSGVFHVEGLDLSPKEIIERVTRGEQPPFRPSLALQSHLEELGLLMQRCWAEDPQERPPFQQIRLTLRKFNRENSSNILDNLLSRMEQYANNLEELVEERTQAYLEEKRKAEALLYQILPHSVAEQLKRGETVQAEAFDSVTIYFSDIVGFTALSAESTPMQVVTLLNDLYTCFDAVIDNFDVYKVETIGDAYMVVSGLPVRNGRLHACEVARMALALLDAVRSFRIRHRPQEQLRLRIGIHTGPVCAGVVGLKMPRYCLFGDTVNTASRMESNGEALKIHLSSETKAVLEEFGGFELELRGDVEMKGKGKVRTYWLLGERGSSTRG
Atrial natriuretic peptide receptor 2 (Homo sapiens), sequence (P20594 whole entry, looked up): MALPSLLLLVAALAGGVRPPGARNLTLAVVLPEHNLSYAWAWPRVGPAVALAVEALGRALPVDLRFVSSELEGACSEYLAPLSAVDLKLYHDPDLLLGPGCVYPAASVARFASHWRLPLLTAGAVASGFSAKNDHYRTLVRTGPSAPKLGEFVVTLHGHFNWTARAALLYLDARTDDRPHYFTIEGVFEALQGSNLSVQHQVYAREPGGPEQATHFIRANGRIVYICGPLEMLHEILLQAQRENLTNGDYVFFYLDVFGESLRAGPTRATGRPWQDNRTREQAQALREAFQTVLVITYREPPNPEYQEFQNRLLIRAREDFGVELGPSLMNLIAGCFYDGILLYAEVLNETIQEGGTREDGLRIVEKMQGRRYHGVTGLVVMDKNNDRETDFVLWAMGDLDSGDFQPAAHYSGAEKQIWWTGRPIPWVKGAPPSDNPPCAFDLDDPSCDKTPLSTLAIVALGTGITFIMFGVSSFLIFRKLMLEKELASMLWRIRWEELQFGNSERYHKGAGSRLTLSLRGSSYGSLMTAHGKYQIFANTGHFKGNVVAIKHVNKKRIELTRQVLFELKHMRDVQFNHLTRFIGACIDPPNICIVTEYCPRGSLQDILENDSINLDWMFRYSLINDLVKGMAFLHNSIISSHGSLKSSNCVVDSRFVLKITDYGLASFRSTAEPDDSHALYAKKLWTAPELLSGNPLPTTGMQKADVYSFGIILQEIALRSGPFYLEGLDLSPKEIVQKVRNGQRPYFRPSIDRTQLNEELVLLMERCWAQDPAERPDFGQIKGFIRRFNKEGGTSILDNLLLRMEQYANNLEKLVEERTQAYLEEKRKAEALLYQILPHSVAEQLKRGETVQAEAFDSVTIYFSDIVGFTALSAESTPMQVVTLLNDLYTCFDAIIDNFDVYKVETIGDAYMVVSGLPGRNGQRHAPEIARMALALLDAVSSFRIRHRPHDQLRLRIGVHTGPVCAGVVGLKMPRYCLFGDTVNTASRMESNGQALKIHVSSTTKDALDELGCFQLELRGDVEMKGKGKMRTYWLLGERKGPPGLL

CC(C)C(Br)C(=O)NC(N)=O (stereo unspecified)
inactive: [1] | [2] | [3] | [4] | [5] | [6] | [7] | [8] | [9] | [10] | [11] | [12] | [13]

CC1=C2[C@H]3OC(=O)[C@@H](C)[C@@H]3CC[C@@]2(C)C=CC1=O
inactive: [1] | [2] | [3] | [4] | [5] | [6] | [7] | [8] | [9] | [10] | [11] | [12]

CCN(CC)CCOC(=O)C(C)(c1ccccc1)c1ccccc1
inactive: [1] | [2] | [3] | [4] | [5] | [6] | [7] | [8] | [9] | [10] | [11] | [12]

CC(C)NCC(O)c1ccc(N)c(C#N)c1 (stereo unspecified)
inactive: [1] | [2] | [3] | [4] | [5] | [6] | [7] | [8] | [9] | [10] | [11] | [12]

CN1C[C@@H](NS(=O)(=O)N(C)C)C[C@@H]2c3cccc4c3c(cn4C)C[C@H]21
inactive: [1] | [2] | [3] | [4] | [5] | [6] | [7] | [8] | [9] | [10] | [11] | [12] | [13]

COP(=O)(OC)C(O)C(Cl)(Cl)Cl (stereo unspecified)
inactive: [1] | [2] | [3] | [4] | [5] | [6] | [7] | [8] | [9] | [10] | [11] | [12]

CN(C)CCc1c[nH]c2ccccc12
inactive: [1] | [2] | [3] | [4] | [5] | [6] | [7] | [8] | [9] | [10] | [11] | [12]

NC(=O)CN1CCCC1=O
inactive: [14] | [15] | [16] | [1] | [17] | [18] | [19] | [20] | [2] | [3] | [4] | [5] | [6] | [7] | [8] | [9] | [10] | [11] | [12]

CCCC(C)C1(CC)C(=O)N=C(S)NC1=O (stereo unspecified)
inactive: [1] | [2] | [3] | [4] | [5] | [6] | [7] | [8] | [9] | [10] | [11] | [12] | [13]

COC(=O)C1=CCCN(C)C1
inactive: [14] | [15] | [16] | [17] | [18] | [19] | [20] | [2] | [3] | [4] | [5] | [6] | [7] | [8] | [9] | [11] | [12] | [13]

COc1ccc(OC)c(CC(C)N)c1 (stereo unspecified)
inactive: [1] | [2] | [3] | [4] | [5] | [6] | [7] | [8] | [9] | [10] | [11] | [12]

CCOC(=O)c1cncn1C(C)c1ccccc1 (stereo unspecified)
inactive: [1] | [2] | [3] | [4] | [5] | [6] | [7] | [8] | [9] | [10] | [11] | [12] | [13]

C[C@@H]1CN(C2CCC(C#N)(c3ccc(F)cc3)CC2)CC[C@]1(C(=O)O)c1ccccc1 (stereo partly specified)
inactive: [1] | [2] | [3] | [4] | [5] | [6] | [7] | [8] | [9] | [10] | [11] | [12]

COc1cc(N)c(Cl)cc1C(=O)NC1CN2CCC1CC2 (stereo unspecified)
inactive: [1] | [2] | [3] | [4] | [5] | [6] | [7] | [8] | [9] | [10] | [11] | [12]

CCc1ccc(C2CCNCC2)cc1
inactive: [1] | [2] | [3] | [4] | [5] | [6] | [7] | [8] | [9] | [10] | [11] | [12] | [13]

O=C(N[C@H]1N=C(c2ccccc2F)c2cccc3c2N(CC3)C1=O)c1cc2ccccc2[nH]1
inactive: [1] | [2] | [3] | [4] | [5] | [6] | [7] | [8] | [9] | [10] | [11] | [12]

CNC(=O)NC(O)C(Cl)(Cl)Cl (stereo unspecified)
inactive: [1] | [2] | [3] | [4] | [5] | [6] | [7] | [8] | [9] | [10] | [11] | [12]

COc1ccc(C(=O)N2CCCC2=O)cc1
inactive: [14] | [15] | [16] | [17] | [18] | [19] | [20] | [2] | [3] | [4] | [5] | [6] | [7] | [8] | [9] | [11] | [12]

CCCOC(=O)Cc1ccc(OCC(=O)N(CC)CC)c(OC)c1
inactive: [1] | [2] | [3] | [4] | [5] | [6] | [7] | [8] | [9] | [10] | [11] | [12]
